Bioassay records (PubChem BioAssay)
DT40 TDP1 no CPT – qHTS for Inhibitors of human tyrosyl-DNA phosphodiesterase 1 (TDP1): qHTS in cells in absence of CPT; DT40 Tdp1-/- hTDP1 cells, no CPT, ATP luminescence, 48 h; Potency, µM (series often up to 46.2 µM), without a hit: top-dose activity change, negative = growth inhibition, actives largely listed as inhibitors; actives 15% (n = 420,000); AID 686978, 2013; note: % is set by controls: 0 for no effect and ±100 for the full control effect; nearly all actives have a fitted effect of over 55% in size
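A cellular qHTS used chicken DT40 cells lacking endogenous Tdp1 but carrying stably transfected human TDP1. Compounds were applied without camptothecin, and cell growth kinetics were judged by ATP-dependent luminescence after ≥48 hr.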
ClpP mod – qHTS Assay for Activators of ClpP; ATP-dependent Clp protease proteolytic subunit (Bacillus subtilis (strain 168)), P80244; purified B. subtilis ClpP, FRET peptide cleavage, 20 min; Potency, µM (top dose mostly 57.5 µM), inactives show at the top dose activity change, negative = active; actives 1.9% (n = 340,000); active = well fitted falling curve with a large enough effect; inconclusive = small, poorly fitted or top-dose-only effect; inactive = no such curve, though single readings can be large or run the other way; note: the source files actives as falling curves though it sought activators and does not explain the sign; nearly all actives have a fitted effect of over 65% in size
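ClpP 10 microg/mL final, pH 8 Tris/KCl buffer with BSA, glycerol, Tween-20; compound pinned in; FRET-FV substrate; RT 20 min; Ex320/Em430; ΔFRET vs ADEP 5.8 microM, DMSO, no enzyme.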
DT40 TDP1 CPT – qHTS for Inhibitors of human tyrosyl-DNA phosphodiesterase 1 (TDP1): qHTS in cells in presence of CPT. chicken DT40 Tdp1-/-;hTDP1 cells + 20 nM CPT, ATP luminescence, 48 h. Potency, µM (top dose mostly 46.2 µM), for inactives: at the top dose activity change, negative = growth inhibition, hits mostly inhibitors. actives 12% (n = 420,000); note: % is set by controls: 0 for no effect and ±100 for the full control effect; nearly all actives have a fitted effect of over 55% in size
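Chicken DT40 Tdp1-/- cells stably complemented with human TDP1 were seeded at 400 cells/well in medium containing 20 nM camptothecin, exposed to pin-transferred compounds, and grown at 37 °C for at least 48 hr. Viability was read as ATP luminescence.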
TDP1 inh – qHTS Assay for Inhibitors of Tyrosyl-DNA Phosphodiesterase (TDP1); recombinant TDP1, AlphaScreen DNA substrate cleavage; AID 485290, 2010; Tyrosyl-DNA phosphodiesterase 1 (Homo sapiens), Q9NUW8; actives 0.28% (n = 350,000); Potency, µM (doses to about 130 µM), without a hit: top-dose activity change, negative = inhibition, usual class: inhibitors; note: % is set by controls: 0 for no effect and ±100 for the full control effect; nearly all actives have a fitted effect of over 40% in size
Target sequence (Q9NUW8 whole entry, looked up): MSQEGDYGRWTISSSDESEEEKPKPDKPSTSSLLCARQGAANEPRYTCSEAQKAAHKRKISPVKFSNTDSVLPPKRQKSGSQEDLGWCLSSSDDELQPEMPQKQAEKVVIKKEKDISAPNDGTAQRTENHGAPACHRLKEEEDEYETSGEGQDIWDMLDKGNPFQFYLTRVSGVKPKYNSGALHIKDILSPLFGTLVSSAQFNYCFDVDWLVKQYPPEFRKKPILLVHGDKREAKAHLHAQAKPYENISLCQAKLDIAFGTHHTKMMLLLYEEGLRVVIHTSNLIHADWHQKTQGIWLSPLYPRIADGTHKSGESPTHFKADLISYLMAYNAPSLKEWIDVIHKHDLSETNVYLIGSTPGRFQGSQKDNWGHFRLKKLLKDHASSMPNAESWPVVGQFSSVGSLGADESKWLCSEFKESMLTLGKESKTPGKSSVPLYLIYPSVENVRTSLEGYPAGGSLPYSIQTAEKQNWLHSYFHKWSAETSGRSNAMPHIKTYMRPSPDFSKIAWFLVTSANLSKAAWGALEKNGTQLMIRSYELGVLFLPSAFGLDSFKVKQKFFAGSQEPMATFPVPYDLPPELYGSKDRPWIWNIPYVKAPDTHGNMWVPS
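E. coli-derived human Tdp1, 1 nM final. Cpd preinc 15 min RT; substrate 15 nM final, 5 min RT; AS bead mix 10 ug/ml final, 10 min RT. Signal loss = tyrosine-FITC cleavage. No-enzyme wells = max signal.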
The depositor's hits bear a star; ? = inconclusive; . = no result shown; [ ] = another dose, or the depositor's remark. Rows were chosen to be rich in hits. Some 17% of all compounds tested hit in one or more screens of this group. Unless noted, calls come from the whole dose curve; as a rule, active = well fitted curve in the direction sought with a large enough effect; inconclusive = small, poorly fitted or top-dose-only effect, or another doubt; inactive = no such curve, though single readings can be large; an effect the other way counts as inactive or inconclusive. Potency is the fitted concentration of half-maximal effect.

SMILES	DT40 TDP1 no CPT	ClpP mod	DT40 TDP1 CPT	TDP1 inh
COc1ccccc1N1CCN(C(=O)c2cc3n(n2)C(C(F)(F)F)CC(c2ccco2)N3)CC1 (stereo not drawn)	18.4µM*	-1.3%	14.6µM*	-2.0%
CCc1ccccc1N(C)C(=O)Nc1cn(CC(C)C)c(=O)c2ccccc12	23.1µM*	3.5%	14.6µM*	0.0%
Cc1cc(NC(=O)CCC(=O)N(CC(=O)NC2CCCC2)Cc2ccc(F)cc2)no1	-2.6%	1.9%	-3.6%	0.0%
COc1cc(NC(=O)c2ccc(S(=O)(=O)N(C)c3ccccc3)cc2)cc(OC)c1	16.4µM*	-10.0%	?	1.3%
CC(Sc1ncnc2sc(-c3ccccc3)cc12)C(=O)NCC1CCCO1 (stereo not drawn)	23.1µM*	-18.0%	?	.
S=C(Nc1ccc(Cl)cc1)NC1CCN(Cc2ccccc2)CC1	9.2µM*	-12.7%	20.6µM*	5.6%
Cc1ccccc1C(c1c(C)n(C)n(-c2ccccc2)c1=O)c1c(C)n(C)n(-c2ccccc2)c1=O	.	0.2%	.	.
CCOC(=O)c1ccccc1NC(=O)c1ccc2c(Cl)c3c(nc2c1)CCC3	2.0%	-0.7%	0.4%	3.8%
O=S(=O)(NCCC1=CCCCC1)c1cccc(S(=O)(=O)N2CCOCC2)c1	5.8µM*	-2.2%	5.17µM*	-2.9%
O=C1OCC/C1=C\NCCCN/C=C1\CCOC1=O	-17.2%	-5.8%	-8.1%	.
O=C(CCSCc1ccccc1F)N1CCN(c2ccc(F)cc2)CC1	25.9µM*	-0.8%	?	2.6%
C=CCNC(=O)C1CC1(c1ccccc1)c1ccccc1 (stereo not drawn)	?	-0.8%	-15.9%	-4.7%
COc1ccc(OC(=O)N2CCOCC2)cc1	-1.5%	-1.5%	-0.2%	.
CCCC(=O)Nc1cc(C)c2c(=O)oc3ccccc3c2n1	?	-4.2%	?	.
CC(Sc1ncnc2sc(-c3ccccc3)cc12)C(=O)N1CCNC1=O (stereo not drawn)	?	-5.9%	18.4µM*	1.0%
Cc1ccc(-c2cc(C(=O)N/N=C/c3c(C)nn(-c4ccccc4)c3C)n[nH]2)s1	0.82µM*	-20.3%	0.651µM*	5.7%
O=C(Nc1ccc(Oc2ccc(C(=O)O)c(C(=O)O)c2)cc1)c1cccs1	-2.2%	.	16.9%	.
Cc1nc2cc(C(F)(F)F)ccc2n1CCNc1nc(-c2ccc(F)cc2)cs1	?	-2.8%	?	.
CCCCNC(=O)Nc1nnc(-c2ccc(OCC)cc2)o1	?	25.1µM*	?	5.1%
CCCCC(=O)NC(c1ccc(Cl)cc1)c1ccc2cccnc2c1O (stereo not drawn)	1.16µM*	.	1.3µM*	.
Cc1[nH]n(-c2ccccc2)c(=O)c1/C=N/Nc1nncc(-c2ccccc2)n1	1.03µM*	-17.0%	1.03µM*	11.3%
CCOC(=O)C1CCN(S(=O)(=O)c2ccc(NC(=O)c3ccco3)cc2)CC1	6.6%	1.3%	5.6%	1.1%[56.1 µM]
O=C(NN1c2ccccc2CCc2ccccc21)c1ccccc1Br	?	0.7%	20.6µM*	-1.0%
Cc1cccc(NC(=O)c2sc3nc(N)c(C#N)cc3c2N)c1	?	?	?	0.6%
COc1cccc(NC(=O)c2ccc3[nH]c(C)cc(=O)c3c2)c1	?	0.0%	-16.0%	5.7%
Cc1ccccc1CSc1ccc(-c2cccs2)nn1	?	-4.9%	?	?
COc1ccc(/C(N)=N/OC(=O)N2CCOCC2)cc1	20.6µM*	.	?	4.9%
CCOC(=O)N1CCC(NC(=O)C2CCCN(Cc3nc(-c4cccc(Cl)c4)oc3C)C2)CC1 (stereo not drawn)	0.731µM*	-0.3%	0.82µM*	2.9%
